Records with an inconclusive call do not appear. Entries that show only a call come without a potency. The source made the active and inactive calls. Calls follow the shape of the dose curve; as a rule, active = well fitted inhibition curve with a large enough effect; inconclusive = small, poorly fitted or top-dose-only effect; inactive = flat fitted curve, though single readings scatter.
The compounds below were run against Glutathione peroxidase 1 (Homo sapiens) (UniProt P07203) (assay: Primary qHTS Assay for Inhibitors of Recombinant Selenoprotein Glutathione Peroxidase 1 (GPX1) (AID 1845191; also: nearly all actives have a fitted effect of over 65% in size)). Details: recombinant GPX1, GR-coupled NADPH fluorescence, 15 min; series mostly up to 48.8 µM.
Glutathione peroxidase 1 (Homo sapiens), sequence (P07203 whole entry, looked up): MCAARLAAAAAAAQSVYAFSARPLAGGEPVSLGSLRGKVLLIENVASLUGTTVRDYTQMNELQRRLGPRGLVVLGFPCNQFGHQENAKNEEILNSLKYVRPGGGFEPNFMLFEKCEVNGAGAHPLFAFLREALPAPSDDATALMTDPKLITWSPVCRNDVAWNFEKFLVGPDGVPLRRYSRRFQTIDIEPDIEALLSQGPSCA
Source text: Assay Provider: Elias S.J. Arner MD PhD.
Department of Medical Biochemistry and Biophysics
Karolinska Institutet, Solna, Stockholm, Sweden
Selenoprotein glutathione peroxidases (GPX), like the ubiquitously expressed GPX1 and the ferroptosis modulator GPX4, enact their antioxidant activities by reducing hydroperoxides using glutathione. […] GPX1 and GPX4 inhibitors have thus shown promise as anti-cancer agents. Existing inhibitors are often promiscuous, or modulate GPX activity only indirectly, so novel direct inhibitors identified through screening against GPX1 and GPX4 could be valuable. Here, we developed optimized glutathione reductase (GR)-coupled GPX assays for the biochemical high-throughput screen (HTS) of almost 12,000 compounds with known mechanisms of action. Initial hits were triaged using a GR counter-screen, assessed for isoform specificity using a separate GPX2 assay, and were assessed for general selenocysteine-targeting activity using a thioredoxin reductase (TXNRD1) assay. With this suite of assays, we identified novel GPX1/GPX2- and GPX4-specific inhibitors and can here present a validated pipeline for future discovery research for selenoprotein-targeting agents.
SEQUENCE No. (e.g., 1, 2, 3, etc.); […] (e.g., Cells, Incubation, Reagent, etc.); VALUE; DESCRIPTION.
1; Reagent 1; 3 uL; GPx1 enzyme or no enzyme control in 1536-well, black, solid Greiner assay plate.
2; Compound; 25 nL; Kalypsis pin tool (Wako USA) equipped with a 1536-well pin head.
3; Incubation; 30 min; room temperature.
4; Reagent 2; 1 uL; 10 nM GPX1, 1 mM GSH, 0.5 mM CHP, 0.5 mM NADPH, 100 nM GR, 0.01% BSA substrate
5; Detection; Fluorescence; ViewLux microplate reader, excitation 340 nm and emission 450 nm.
6; Incubation; 15 min; room temperature.
7; Detection; Fluorescence; ViewLux microplate reader, excitation 340 nm and emission 450 nm.
NOTES (numbers refer to Sequence numbers above)
1. 3 uL of 16.66 nM GPX1 and 0.016% BSA in assay buffer (50 mM Tris-HCl, 2 mM EDTA (pH 7.5), 150 mM NaCl) was added to columns 3-48 of 1536-well assay plates using a BioRAPTR Flying Reagent Dispenser (Let's Go Robotics (LGR), Carlsbad, CA). A no-enzyme control (0.01% BSA in TES assay buffer) was added to columns 1-2.
2. 25 nL of test compounds and DMSO controls were added to each well with a pin tool (Kalypsys).
3. The assay plates were incubated for 30 minutes at room temperature.
4. 1 uL of master mix (500 nM glutathione reductase (GR), 5 mM reduced glutathione (GSH), 2.5 mM NADPH in assay buffer) was added. 1 uL of cumene hydroperoxide (CHP) ([2.5 mM] in 50% EtOH) was then added within 5 minutes to initiate the reaction. Final concentrations were: 10 nM GPX1, 1 mM GSH, 0.5 mM CHP, 0.5 mM NADPH, 100 nM GR, 0.01% BSA.
5. Initial fluorescence readout (t=0) at 340/450 nm was measured using a ViewLux multimodal detector (PerkinElmer, Waltham, MA).
7. Endpoint fluorescence readout (t=15) at 340/450 nm was measured 15 min after room temperature incubation.
`CCOC(=O)Oc1ccc(CCNC(=O)[C@H](CCSC)NC(C)=O)cc1OC(=O)OCC` was tested, and the Potency was “inactive”.
For `Cc1c(C)c2c(c(C)c1OC(=O)CCC(=O)OCCO)CC[C@@](C)(CCC[C@H](C)CCC[C@H](C)CCCC(C)C)O2`, the Potency was “inactive”.
With `CC(C)Cc1ccc(C(C)C(=O)OCc2ccccn2)cc1` (stereo not given) the Potency was “inactive”.
`N#CSCC(=O)O` was tested, and the Potency was “inactive”.
In the case of `C/C(=N\O)[C@@H](C)NCC(C)(C)CN[C@H](C)/C(C)=N/O`, the Potency is reported as “inactive”.
With `CCC[C@H](N[C@@H](C)C(=O)N1[C@H](C(=O)O)C[C@@H]2CCCC[C@@H]21)C(=O)OCC` the Potency was “inactive”.
In the case of `CNC(=O)c1c(I)c(NC(C)=O)c(I)c(C(=O)O)c1I`, the Potency is reported as “inactive”.
For `OC1(c2ccc(Cl)c(C(F)(F)F)c2)CCN(CCCC(c2ccc(F)cc2)c2ccc(F)cc2)CC1`, the Potency was “inactive”.
For `C#CC(C)(CC)OC(=O)c1ccccc1C(=O)O` (stereo not given), the Potency was “inactive”.
With `CCOC(=O)c1cc(=O)c2c(OCC(COc3cccc4oc(C(=O)OCC)cc(=O)c34)OC(=O)[C@@H](N)CCCCN)cccc2o1` the Potency was “inactive”.
With `NS(=O)(=O)c1cc2c(cc1Cl)CN(C1CCCCC1)C2=O` the Potency was “inactive”.
In the case of `CO[C@@H]1[C@@H](O[C@@H]2O[C@H](C)[C@@H](O[C@H]3C[C@@](C)(O)[C@@H](O)[C@H](C)O3)[C@H](N(C)C)[C@H]2O)[C@@H](CC=O)C[C@@H](C)[C@@H](O[C@@H]2CC[C@H](N(C)C)[C@@H](C)O2)/C=C/C=C/C[C@@H](C)OC(=O)C[C@H]1OC(C)=O`, the Potency is reported as “inactive”.
With `CC(C)C(=O)Nc1cccc(C2CN3CCSC3=N2)c1` (stereo not given) the Potency was “inactive”.
With `Cc1ccc(C(C)OC(=O)C2(C)CCC(C(=O)O)C2(C)C)cc1` (stereo not given) the Potency was “inactive”.
For `O=C1[C@@H]2[C@H]3CC[C@H](C3)[C@@H]2C(=O)N1CCCCN1CCN(c2ncccn2)CC1`, the Potency was “inactive”.
For `COc1ccc2c(c1)c(CC(=O)OC/C=C(\C)CC/C=C(\C)CCC=C(C)C)c(C)n2C(=O)c1ccc(Cl)cc1`, the Potency was “inactive”.
For `O=C(Nc1ccc(Cl)cc1)Nc1ccc(Cl)c(Cl)c1`, the Potency was “inactive”.
`O=C1NC(c2cccc([N+](=O)[O-])c2)=CCN1c1ccccc1O` was tested, and the Potency was “inactive”.
`Cc1ccc(C(=O)Oc2ccc(C(O)CNC(C)(C)C)cc2OC(=O)c2ccc(C)cc2)cc1` (stereo not given) was tested, and the Potency was “inactive”.
In the case of `C1N2CN3CN1CN(C2)C3`, the Potency is reported as “inactive”.
`O=C(O)C(=O)Nc1cccc(-c2nn[nH]n2)c1` was tested, and the Potency was “inactive”.
For `C[C@@H](C1=C(CCN(C)C)Cc2ccccc21)c1ccccn1`, the Potency was “inactive”.
With `COc1cccc2c1[C@@H]1CN(CCCCn3c(=O)[nH]c4c(sc5ncc(-c6ccccc6)nc54)c3=O)C[C@@H]1CO2` the Potency was “inactive”.
For `CCC1=C[C@@H]2CN(C1)Cc1c([nH]c3ccccc13)[C@@](C(=O)OC)(c1cc3c(cc1OC)N(C)[C@H]1[C@@](O)(C(=O)OC)[C@H](OC(C)=O)[C@]4(CC)C=CCN5CC[C@]31[C@@H]54)C2`, the Potency was “inactive”.
For `CN(C)CCOC(c1ccccc1)c1ccc(Br)cc1` (stereo not given), the Potency was “inactive”.
With `C[C@H](CN1CCCC1)C(=O)c1ccc(C(F)(F)F)cc1` the Potency was “inactive”.
With `COC(=O)C1=C(C)NC(COC(N)=O)=C(C(=O)OC(C)C)C1c1cccc(Cl)c1Cl` (stereo not given) the Potency was “inactive”.
In the case of `O=C(O)Cc1ccccc1Oc1ccc(Cl)cc1Cl`, the Potency is reported as “inactive”.
With `CC(=O)OCC[N+](C)(C)C` the Potency was “inactive”.
In the case of `CC(C)C[C@@H]1[C@H](c2ccccc2)OC(=O)N1CCCN1CCCCCC1`, the Potency is reported as “inactive”.
In the case of `CCO[C@H](Cc1ccc(OCCc2ccc(OS(C)(=O)=O)cc2)cc1)C(=O)O`, the Potency is reported as “inactive”.
In the case of `CC(=O)Nc1c(I)c(NC(C)=O)c(I)c(C(=O)O)c1I`, the Potency is reported as “inactive”.
In the case of `CC(=O)OCC(=O)[C@@]1(O)CCC2C3CCC4=CC(=O)CC[C@]4(C)C3[C@@H](O)C[C@@]21C` (stereo not given in full), the Potency is reported as “inactive”.
With `CC1(C)O[C@@H]2C[C@H]3[C@@H]4C[C@H](F)C5=CC(=O)C=C[C@]5(C)[C@@]4(F)[C@@H](O)C[C@]3(C)[C@]2(C(=O)CO)O1` the Potency was “inactive”.
With `NS(=O)(=O)c1cc(C(=O)NN2C[C@H]3[C@H]4CCC(C4)[C@H]3C2)ccc1Cl` the Potency was “inactive”.
`CCOC(=O)C1=C(C)NC(C)=C(C(=O)OCC)C1c1ccccc1/C=C/C(=O)OC(C)(C)C` was tested, and the Potency was “inactive”.
In the case of `CCCC(=O)OCOC(=O)C1=C(C)NC(C)=C(C(=O)OC)C1c1cccc(Cl)c1Cl` (stereo not given), the Potency is reported as “inactive”.
`O=C(Nc1ccc(Cl)cc1)Nc1ccc(Cl)c(C(F)(F)F)c1` was tested, and the Potency was “inactive”.
With `CN(C)c1cc2c(Nc3ccc4c(cnn4Cc4ccccc4)c3)ncnc2cn1` the Potency was “inactive”.
For `O=C(Nc1ccc(S(=O)(=O)N2CCOCC2)cc1)c1cc(Cl)ccc1NS(=O)(=O)c1ccc(Cl)s1`, the Potency was “inactive”.

— PubChem BioAssay (NCATS)
